These results are taken from PubChem BioAssay AID687014 (The Scripps Research Institute Molecular Screening Center, 2013).

About 6,800 (1.8%) of roughly 370,000 compounds were called active. This is one part of a sample in which actives are shown more often than they occur. A number with no mark means an inactive call.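 The calls were made as follows: active = activation above a cutoff set at the mean of all screened compounds plus 3 SD (cut at about 10% in these data); inactive = the rest.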

The subject of the assay is Nuclear hormone receptor DAF-12 (Heterodera glycines), GAL4 fusion. Nature of the assay: hgDAF-12 GAL4 fusion reporter activation – cell-based, luminescence, HEK293, UAS-luciferase, primary screen (AID 687014).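 Also: 0% = DMSO wells and 100% = sodium butyrate wells.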 To be noted: HEK293 GAL4-hgDAF12 UAS-luciferase reporter, agonist luminescence; at 6.8 µM; stronger effect = higher value; normalized to butyrate control.
As to `Cc1ccccc1N1CCN(CCCN2C(=O)C3CCCCN3C2=O)CC1` (stereo unspecified), the activation was 2.03%.
For the molecule `O=C1CC[C@@H]2CC3(C[C@@H]4CCN1[C@H]24)Nc1cc([N+](=O)[O-])ccc1NC3=NC1CCCCC1` (stereo partly specified), the activation was 0.54%.
Regarding `CC(C)(C)c1cnnn1-c1ccc([N+](=O)[O-])cc1`, the activation is -1.27%.
The figure for `O=C(CN(C(=O)c1csnn1)c1cccc(Cl)c1)NC1CCCC1` is -1.27%; for `Cc1cc(C)c(C#N)c(SCC(=O)Nc2ccccc2)n1` it is 11.8% (active).
As to `CCOC(=O)CNC(=O)N(C)[C@H]1C[C@H]2c3[nH]c4c(-c5ccc6c(c5)OCO6)cccc4c3CCN2C(=O)[C@H]1[C@H](C)O`, the activation was -1.8%.
Regarding `CC(C)C[C@@H](NC(=O)[C@H]1CCCN1C(=O)Cc1ccccc1)C(N)=O`, the activation is 1.33%.
Then `COc1ccc(C2CC(c3ccccc3)=NN2C(=O)CSc2nccc(=O)[nH]2)cc1` (stereo unspecified), with 1%.
The figure for `Cc1cc(C)cc(N(CC(=O)NC2CCCC2)C(=O)CCC(=O)Nc2cc(C)on2)c1` is -1.1%; for `CC1CN/C(=C\C(=O)c2ccc(Br)cc2)C(=O)N1` (stereo unspecified) it is 10.5% (active).
As to `C#CCCN([C@H](C(=O)OC)C(C)C)S(=O)(=O)c1ccc(F)cc1Br`, the activation was 2.22%.
`O=C(O)Cn1cnc2c(NCc3ccccc3)ncnc21`: the activation was 1.82%.
The figure for `CC1C/C(=N/NC(=O)c2cccs2)CC(C)(C)C1` (stereo unspecified) is 14% (active); for `O=C(CSC(=S)N1CCCCC1)c1c(F)cccc1F` it is 16.9% (active); for `O=C(NCCCc1ccccc1)c1cc(COc2c(F)cccc2F)on1` it is 4.73%.
Turning to `CCOc1ccc(NC(=O)c2ccc(NC(=O)C3CCCO3)cc2)cc1` (stereo unspecified), the activation was -1.61%.
`CC(c1c[nH]c2ccccc12)c1c(-c2ccccc2)n(C)c2ccccc12` (stereo unspecified): the activation was 0.36%.
`Cc1nc(NC(=O)c2ccc3c(c2)OCCO3)ccc1Br`: the activation was 7.16%.
Regarding `Cc1ccn(-c2cccc(-n3ccc(C)n3)n2)n1`, the activation was 18.1% (active).
As for `CCOC(=O)N1CCN(S(=O)(=O)c2ccc(C(=O)Nc3ccc(F)cc3F)cc2)CC1`, the activation is 3.94%.
The figure for `COC(=O)CC1CCc2cc(C)cc(C(CC(C)C)NC(=O)[C@H](CC(C)C)NC(=O)OCc3ccccc3)c2O1` (stereo partly specified) is -1.05%; for `O=S1(=O)c2c(NCc3ccco3)cccc2Oc2ccccc2CN1Cc1cn(Cc2cccc(C(F)(F)F)c2)nn1` it is -3.4%; for `Cc1cccc(CN2CCN(C3CN(Cc4cn(Cc5cc(C)cc(C)c5)nn4)S(=O)(=O)C3)CC2)c1` (stereo unspecified) it is -3.8%.
As to `CC(C)C[C@H](NC(=O)CC1CCCC1)C(=O)N1CCC[C@H]1C(=O)NCc1ccccc1`, the activation is -4.65%.
With `COc1ccc(C(=O)COC(=O)c2nn(C)c(=O)c3ccccc23)c(OC)c1`, the activation was -0.75%.
Then `CC(=O)Nc1ccc(NC(=O)c2ccc3c(c2)C(=O)N(c2ccccc2C)C3=O)cc1`, with 0.55%; and `Nc1ccc(-c2nnc(-c3ccccc3)o2)cc1`, with 10.4% (active).
The figure for `Oc1cccc2cc(-c3ccncc3)cnc12` is 15.1% (active); for `Cc1cccc(CN2CCC(n3nccc3NC(=O)c3ccccc3C)CC2)n1` it is -0.95%.
Turning to `Cc1cccc(N2C(=O)SC(SC(=Nc3ccccc3)Nc3ccccc3)C2=O)c1` (stereo unspecified), the activation is 12.4% (active).
Turning to `COC(=O)C1CN(CC(C)C)CCS(=O)(=O)N1Cc1ccc(F)cc1` (stereo unspecified), the activation is -3.03%.
Regarding `Cc1cc(=O)[nH]c(SCC(=O)Nc2ccc(F)cc2F)n1`, the activation is 2.35%.
Then `COc1ccc(SSc2ccc(OC)cc2C(=O)O)c(C(=O)O)c1`, with -1.26%; and `COC(=O)[C@]12C[C@H](CC(=O)N3CCOCC3)C(=O)N(Cc3ccc(Cl)cc3Cl)C1=C[C@H](C(C)C)O[C@@H]2C1CC1`, with -3.62%.
Regarding `COc1ccc(C(C)(NC(C)=O)c2nc(-c3ccc(S(C)(=O)=O)cc3)cs2)cc1` (stereo unspecified), the activation was -0.04%.
The figure for `COc1ccc(-c2cc3ncccc3cn2)cc1` is 14.3% (active); for `CCc1ccc(CNC(=O)CCc2nc(-c3cccs3)no2)cc1` it is 1.81%; for `c1coc(CCNc2ncnc3ccc(-c4ccc5c(c4)OCO5)cc23)c1` it is -2.33%.
As for `O=C(NCCC1=CCCCC1)C1CCN(S(=O)(=O)c2ccc(Cl)s2)CC1`, the activation is -1.78%.
With `C[C@H](C(=O)N(C)c1ccccc1)[C@@H](O)c1ccc(Cl)cc1`, the activation was 1.73%.
In the case of `COC(=O)[C@]12C[C@H](CC(=O)NCCc3ccccc3OC)C(=O)N(Cc3ccco3)C1=C[C@H](C(C)C)O[C@@H]2C1CC1`, the activation was 1.21%.
For the molecule `CCOC(=O)c1cc(C(C)C)sc1NC(=O)COC(=O)c1nccnc1N`, the activation was 0.71%.
With `CCOc1ccccc1/C=N/Nc1nc2ccccc2o1`, the activation was 10.6% (active).
Then `O=C(NC1CCCC1)C1CSCCS(=O)(=O)N1Cc1ccccc1` (stereo unspecified), with 2.17%; and `O=C(CN1CCN(c2ccc(O)cc2)CC1)Nc1ccc(-c2ccccc2)cc1`, with 0.81%; and `CC(=O)Nc1ccc(C(=O)CSc2nc3ccc(C)cc3[nH]2)cc1`, with 8.98%.
Take `S=C1NC(c2ccccc2)=NCN1c1ccc(Br)cc1`: the activation was 4.34%.
As to `COC(=O)C1CN(CC(C)C)CCS(=O)(=O)N1Cc1ccc(C)cc1` (stereo unspecified), the activation is -0.71%.
On to `O=C(C(NS(=O)(=O)c1cccc2nsnc12)c1ccccc1)N1CCN(c2ccccc2)CC1` (stereo unspecified), for which the activation is 0.47%.
Then `CC12CCC(C(=O)N3CCN(c4ncccn4)CC3)(c3nc4ccccc4nc31)C2(C)C` (stereo unspecified), with -2.77%.
For the molecule `O=S(=O)(c1cccs1)N1CCCc2nc(-c3ccc(Br)cc3)ccc21`, the activation is -0.93%.
Then `Cc1ccc(NC(=O)c2cc(C)nn2-c2ccccc2)c(C)c1`, with -1.76%; and `C[C@H](C(=O)N(C)c1ccccc1)[C@@H](O)c1ccc2ccccc2c1`, with -1.62%; and `CN(CCO)c1ccc(/C=N/Nc2nncc3ccccc23)cc1`, with 10.7% (active).
Turning to `O=c1c2cc([N+](=O)[O-])ccc2nc2n1CCC2`, the activation is -2.97%.
As for `Cc1nc2cc(NCc3cccs3)ccc2n1C`, the activation is 8.48%.
Take `Cc1ccc(COc2ccc(/C=N/NC(=O)CN3CCCCC3)cc2)cc1`: the activation was 10.7% (active).
Take `COC(=O)C1=C(C)NC(=S)NC1c1ccc(OC)cc1` (stereo unspecified): the activation was 0.66%.
As for `O=C(Nc1ccc2oc(-c3ccccc3F)nc2c1)c1ccco1`, the activation is 14.8% (active).
Turning to `CCNC(=S)NCC`, the activation is -0.86%.
As to `C[C@@H]1CN([C@H](C)CO)C(=O)CCCn2cc(nn2)CO[C@H]1CN(C)C(=O)Nc1ccc(N2CCCCC2)cc1`, the activation is 5.88%.
On to `CC(C)(C)c1ccc(/C=C/C(=O)Nc2ncccn2)cc1`, for which the activation is 16.6% (active).
In the case of `Cc1ccc(CN2CCCCC(NC(=O)C3CCCCC3)C2=O)cc1` (stereo unspecified), the activation was -1.5%.
As for `CCC(=O)Nc1ccc2nn(-c3ccc(F)cc3)nc2c1`, the activation was 12.1% (active).
Turning to `COc1ccc(/C(N)=N/OC(=O)CCCc2ccccc2)cc1`, the activation was -0.4%.
Regarding `CCc1ccccc1OCC(=O)Nc1nnc(C2CC2)s1`, the activation is -2.07%.
Regarding `C=CCN1[C@H](CC(C)C)COc2cccc(N3CCCC3)c2S1(=O)=O`, the activation is 1.57%.
Regarding `CC1CCCN(c2cccc3c2S(=O)(=O)N(Cc2ccc(F)cc2)[C@@H](C)[C@H](c2ccccc2)O3)C1` (stereo partly specified), the activation is 2.2%.
For `CN(C(=O)CSc1nnc(Nc2ccccc2)s1)C1CCS(=O)(=O)C1` (stereo unspecified), the activation is 1.71%.
On to `CN(C)/C=C(\C#N)C(=O)c1cccnc1Oc1cccc(F)c1`, for which the activation is -0.67%.
Then `O=C(COC(=O)c1cc(=O)[nH]c2ccccc12)NCc1cccc(Cl)c1`, with 0.1%; and `O=c1c(-c2ccccc2)coc2cc(O)ccc12`, with 11.4% (active); and `C[C@]12CCC(=O)C=C1C=CC1C2CC[C@@]2(C)C1CC[C@@]21CCC(=O)O1` (stereo partly specified), with -2.47%.
The figure for `O=C(c1cc(C2CCCCN2S(=O)(=O)c2ccccc2)on1)N1CCOCC1` (stereo unspecified) is 1.09%; for `Cc1cc(C)n2ncc(C(=O)Nc3ccc4c(c3)OCCO4)c2n1` it is 4.4%.
Then `COC(=O)[C@]12C[C@H](CC(=O)NCCCN3CCCC3=O)C(=O)N(CCc3ccc(OC)c(OC)c3)C1=C[C@H](COCc1ccccc1)O[C@@H]2C`, with 4.36%; and `CCN(CC)S(=O)(=O)c1ccc(-c2cn3ccc(C)cc3n2)cc1`, with 10.8% (active); and `CC(C)CNc1cccc2c1S(=O)(=O)N(Cc1cn(Cc3ccccc3C(F)(F)F)nn1)Cc1ccccc1O2`, with -3.87%.
Turning to `Cc1ccc(-c2noc(CNC(=O)c3ccoc3C)n2)cc1`, the activation was -0.34%.
As for `O=C(NCc1cccs1)C1CCCN(S(=O)(=O)c2ccc([N+](=O)[O-])cc2)C1` (stereo unspecified), the activation was -1.45%.
Consider `COC(=O)[C@H](C(C)C)N1CCc2nnn(Cc3ccc(C)cc3)c2-c2ccccc2S1(=O)=O`, for which the activation is 1.86%.
Then `COCc1cc(N2CCN(C(=O)OC(C)(C)C)C[C@@H]2C)ccc1N1CCN(Cc2ccccc2)[C@H](C)C1`, with 4.83%.
Then `O=C(Nc1cccc(Cl)c1)c1cncn1-c1ccc(F)cc1`, with 1.29%.
In the case of `CC(=O)Nc1cccc(C(=O)OCN2C(=O)c3ccccc3C2=O)c1`, the activation was -0.37%.
In the case of `COc1ccc(-c2cn3ccc(C)cc3n2)cc1`, the activation was 14.2% (active).
For `O=C1NC[C@H](CCCCN2C[C@H](Cc3ccccc3)N(Cc3ccccc3)C(=O)C2=O)N(CCc2ccc(O)cc2)C1=O`, the activation is 0.18%.
With `Cc1ccc(-n2ncc3c(=O)n(-c4ccc(C)c(C)c4)c(-c4ccco4)nc32)cc1`, the activation was 3.84%.
Turning to `Cc1cnc(C(=O)OCC(=O)N2CCc3ccccc32)cn1`, the activation was 1.4%.
On to `Clc1ccc(-n2c(COc3ccccc3)nnc2SCc2nc3ccccc3[nH]2)cc1`, for which the activation was 0.78%.
As to `CC(C)C(=O)Nc1oc(-c2ccccc2)cc1C#N`, the activation was -0.28%.
For the molecule `O=C(NCc1ccccc1)[C@H]1CCCN1C(=O)[C@@H]1CCCN1C(=O)c1ccc(Cl)cc1Cl`, the activation was 5.91%.
